Screening results: PubChem, National Center for Advancing Translational Sciences (NCATS)
IL-1B inflam inh: inhibitors of inflammasome signaling (IL-1 beta secretion); activity change, % at 57.5 µM; 360,000 compounds, 4.7% hits; AID 743279; THP-1 LPS/ATP IL-1B secretion, AlphaLISA, 16 h; active compounds read low; in the data active = activity change below about -50%; inconclusive = mostly about -30% to -49%
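Secreted IL-1B measured by AlphaLISA bead assay after 16 h compound exposure of THP-1 cells; compounds (final up to 57.5 uM) added 1 h before LPS (250 ng/mL) and ATP (1.25 mM) stimulation; lower signal means less secretion.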
Giardia kill: Giardia lamblia killing | Giardia lamblia trophozoite viability | activity change, % at 7.66 µM, hits read low | 340,000 compounds, 0.15% hits | AID 540267; in the data active = activity change below about -80%; inconclusive = between about -30% and that limit;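 note: parasites exposed to compound for two days anaerobically before the ATP read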
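Media and compound were dispensed first, then trophozoites at 100 cells/well; plates sat 48 hrs at 37 deg C without oxygen before ATP luminescence reagent was added and read after 15-30 min at room temperature.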
TDP1 inh: blocks human tyrosyl-DNA phosphodiesterase 1; Q9NUW8; recombinant TDP1, AlphaScreen DNA substrate cleavage; Potency, µM (doses to about 130 µM), inactives show top-dose activity change, negative = inhibition, usual class: inhibitors; 350,000 compounds, 0.28% hits; AID 485290; note: potency is the fitted concentration of half-maximal effect; nearly all actives have a fitted effect of over 40% in size
Target sequence (Q9NUW8 whole entry, looked up): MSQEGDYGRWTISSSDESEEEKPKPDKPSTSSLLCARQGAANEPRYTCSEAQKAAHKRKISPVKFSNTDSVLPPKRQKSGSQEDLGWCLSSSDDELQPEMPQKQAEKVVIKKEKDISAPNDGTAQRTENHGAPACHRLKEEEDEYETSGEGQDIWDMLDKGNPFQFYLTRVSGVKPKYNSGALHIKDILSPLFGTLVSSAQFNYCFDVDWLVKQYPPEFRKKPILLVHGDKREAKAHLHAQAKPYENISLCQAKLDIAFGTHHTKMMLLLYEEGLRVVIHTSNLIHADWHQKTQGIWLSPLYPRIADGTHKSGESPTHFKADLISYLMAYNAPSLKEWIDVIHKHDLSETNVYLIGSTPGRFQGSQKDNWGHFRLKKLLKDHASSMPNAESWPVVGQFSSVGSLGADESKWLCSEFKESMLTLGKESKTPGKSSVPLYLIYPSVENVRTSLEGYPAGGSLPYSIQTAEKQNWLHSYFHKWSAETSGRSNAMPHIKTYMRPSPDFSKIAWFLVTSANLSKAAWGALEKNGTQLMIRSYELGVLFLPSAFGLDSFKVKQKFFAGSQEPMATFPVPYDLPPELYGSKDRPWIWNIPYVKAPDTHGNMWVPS
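Recombinant E. coli-expressed Tdp1 (1 nM) preincubated with compound 15 min at RT, then 5'-biotin/3'-phosphotyrosine-FITC DNA substrate (15 nM) added for 5 min. AlphaScreen beads (10 ug/ml) added, 10 min RT; tyrosine-FITC cleavage read as signal loss.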
TDP1 cell noCPT: qHTS for Inhibitors of human tyrosyl-DNA phosphodiesterase 1 (TDP1): qHTS in cells in absence of CPT | AID 686978, 2013 | 420,000 compounds, 15% hits | DT40 Tdp1-/- hTDP1 cells, no CPT, ATP luminescence, 48 h | Potency, µM (titrated, usually from 46.2 µM), for inactives: top-dose activity change, negative = growth inhibition, most hits filed as inhibitors; note: potency is the fitted concentration of half-maximal effect; nearly all actives have a fitted effect of over 55% in size
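Seeded 400 DT40-hTDP1 cells/well (vehicle DMSO, no 20 nM CPT); pinned compounds; ≥48 hr at 37 °C; CellTiter-Glo luminescence as viability measure.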
DT40 TDP1 CPT: DT40-hTDP1 cell growth loss with CPT. chicken DT40 Tdp1-/-;hTDP1 cells + 20 nM CPT, ATP luminescence, 48 h. Potency, µM (highest dose often 46.2 µM), for the others: top-dose activity change, negative = growth inhibition, actives largely listed as inhibitors. 420,000 compounds, 12% hits; note: potency is the fitted concentration of half-maximal effect; nearly all actives have a fitted effect of over 55% in size
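Chicken DT40 Tdp1-/- cells complemented with human TDP1, 400 cells/well, exposed to compounds plus 20 nM camptothecin for at least 48 h at 37 C; viability read as ATP content by CellTiter-Glo luminescence.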
ELG1 repair inh: inhibitors of ELG1-dependent DNA repair in HEK293T cells. Potency, µM (highest dose often 46.1 µM), without a hit: at the top dose activity change, negative = inhibition, hits mostly inhibitors. 330,000 compounds, 2.3% hits. HEK293T ELG1-luciferase reporter, luminescence, 16 h; DNA damage induced by 5-fluorouridine; note: potency is the fitted concentration of half-maximal effect; nearly all actives have a fitted effect of over 55% in size
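Step one: seed 2,000 cells per well. Step two: pin-transfer compound or DMSO alongside 5-fluorouridine. Step three: incubate 16 hr, 37 °C, 5% CO2. Step four: add ONE-Glo, wait 30 min, read luminescence.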
Starred values were filed as active, the others as inactive; [ ] = remark or other dose. Sampled rows, rich in hits. Any-hit rate of the full collection: about 19%. Unless noted, calls come from the whole dose curve; as a rule, active = well fitted curve in the direction sought with a large enough effect; inconclusive = small, poorly fitted or top-dose-only effect, or another doubt; inactive = no such curve, though single readings can be large; an effect the other way counts as inactive or inconclusive. % is set by controls: 0 for no effect and ±100 for the full control effect.

For C=Cc1ccc(Cn2c(=O)cc(C)c3c(C)nn(C)c32)cc1 the results were TDP1 inh -1.9%, TDP1 cell noCPT inconclusive and DT40 TDP1 CPT inconclusive.
Screening COC(=O)c1ccc(NS(=O)(=O)c2ccc3c(c2)n(C)c(=O)c(=O)n3C)cc1 returned TDP1 inh 0.0%, TDP1 cell noCPT -7.1% and DT40 TDP1 CPT 8.1%.
For CN(C)CCn1nnc2c(=O)oc3ccccc3c21 the results were IL-1B inflam inh 2.5, Giardia kill 5.1, TDP1 inh 0.0%, TDP1 cell noCPT -15.4%, DT40 TDP1 CPT -1.3% and ELG1 repair inh 4.2%.
`C=CCOc1ccccc1C(=O)/C=C1/C(=O)Nc2ccccc21` gave IL-1B inflam inh inconclusive, Giardia kill -27.0, TDP1 cell noCPT 2.91µM*, DT40 TDP1 CPT 5.8µM* and ELG1 repair inh 1.3%.
Cc1ccc(NC(=O)Cn2nc(C(F)(F)F)c3c2CCCC3)cc1C was read as TDP1 inh 3.2%, TDP1 cell noCPT -21.9% and DT40 TDP1 CPT inconclusive.
Screening CC1CCCN(C(=S)Nc2ccc(Nc3ccccc3)cc2)C1 (stereo not given) returned IL-1B inflam inh -85.7*, Giardia kill -26.4, TDP1 inh 5.4%, TDP1 cell noCPT 9.2µM*, DT40 TDP1 CPT 10.3µM* and ELG1 repair inh inconclusive.
For CN(CCOc1ccccc1)C(=O)c1ccc(OC2CCN(C(=O)C3CC3)CC2)cc1 the results were IL-1B inflam inh 4.0, Giardia kill 13.7, TDP1 inh 4.8%, TDP1 cell noCPT 18.4µM*, DT40 TDP1 CPT inconclusive and ELG1 repair inh inconclusive.
Screening Cc1cc(-c2ccc(S(=O)(=O)Nc3ccc(Cl)cc3C)cc2)on1 returned TDP1 inh 2.8%, TDP1 cell noCPT 3.26µM* and DT40 TDP1 CPT 4.61µM*.
Cc1ccc(CNC(=O)Cn2c(-c3cccs3)cc3cc(Cl)ccc32)cc1 was read as TDP1 inh 5.0%, TDP1 cell noCPT 23.1µM* and DT40 TDP1 CPT inconclusive.
COC(=O)C1=C(C)N(Cc2ccccc2)C(=O)/C1=C\c1ccco1 was read as IL-1B inflam inh 2.4, Giardia kill inconclusive, TDP1 inh 10.7%, TDP1 cell noCPT 18.4µM*, DT40 TDP1 CPT inconclusive and ELG1 repair inh -14.4%.
Cc1ccc(-n2nnnc2SCC(=O)Nc2ccccc2N2CCCCC2)cc1C was read as IL-1B inflam inh -8.2, Giardia kill 14.3, TDP1 inh 2.1%, TDP1 cell noCPT 18.4µM*, DT40 TDP1 CPT inconclusive and ELG1 repair inh 9.2µM*.
For O=C(N/N=C/c1ccc2c(c1)OCO2)c1ccccn1 the results were IL-1B inflam inh -23.8, Giardia kill -3.1, TDP1 inh 1.0%, TDP1 cell noCPT inconclusive, DT40 TDP1 CPT inconclusive and ELG1 repair inh inconclusive.
Screening O=[N+]([O-])c1ccc(S(=O)(=O)NCCc2cn3ccccc3n2)cc1 returned IL-1B inflam inh -10.3, Giardia kill 26.8, TDP1 inh -2.6%, TDP1 cell noCPT -4.4%, DT40 TDP1 CPT -3.2% and ELG1 repair inh -3.5%.
For O=C(N/N=C/c1c(O)n(-c2ccccc2Cl)c(=O)c2ccccc12)C1COc2ccccc2O1 (stereo not given) the results were IL-1B inflam inh 50.9, Giardia kill 18.2, TDP1 inh 8.2%, TDP1 cell noCPT inconclusive, DT40 TDP1 CPT inconclusive and ELG1 repair inh inconclusive.
`CCn1c(SC(C)C)nnc1-c1cc(-c2ccccc2)sc1N` gave IL-1B inflam inh -6.1, Giardia kill 17.2, TDP1 inh 10.4%, TDP1 cell noCPT 16.4µM*, DT40 TDP1 CPT inconclusive and ELG1 repair inh inconclusive.
CN(C)S(=O)(=O)c1cccc(NC(=O)c2ccc3nccnc3c2)c1 was read as IL-1B inflam inh 26.6, Giardia kill 7.5, TDP1 inh -2.8%, TDP1 cell noCPT 23.1µM*, DT40 TDP1 CPT 13µM* and ELG1 repair inh inconclusive.
For C#CCN1[C@@H]2CCN(C2)c2cc(Br)ccc2S1(=O)=O the results were IL-1B inflam inh 9.2, Giardia kill 10.2, TDP1 cell noCPT inconclusive and DT40 TDP1 CPT -11.4%.
COc1cc(NC(=O)N2CCNC2=O)cc(C(=O)Nc2cccc(C(F)(F)F)c2)c1 was read as IL-1B inflam inh 38.3, Giardia kill -7.0, TDP1 inh 5.9%, TDP1 cell noCPT 4.11µM*, DT40 TDP1 CPT 3.66µM* and ELG1 repair inh inconclusive.
For CC1Cc2ccccc2N1C(=O)CSc1nnc(-c2ccc(S(=O)(=O)N3CCOCC3)cc2)n1C (stereo not given) the results were IL-1B inflam inh 0.0, Giardia kill -3.6, TDP1 inh -2.3%, TDP1 cell noCPT inconclusive, DT40 TDP1 CPT 16.4µM* and ELG1 repair inh inconclusive.
Screening COc1ccccc1CNC(=O)COCc1cc(-c2ccc3c(c2)OCO3)on1 returned TDP1 inh 5.0%, TDP1 cell noCPT inconclusive and DT40 TDP1 CPT inconclusive.
For O=C1CCC=C1C(O)CCc1ccccc1 (stereo not given) the results were TDP1 inh -1.2%.
COCCCNC(=O)c1cc2c(=O)n3cccc(C)c3nc2n(C(C)C)c1=N was read as IL-1B inflam inh -68.7*, Giardia kill -6.4, TDP1 inh 9.5%, TDP1 cell noCPT inconclusive, DT40 TDP1 CPT -17.1% and ELG1 repair inh 3.5%.
`C[C@@H]1CN([C@@H](C)CO)C(=O)c2cc(NC(=O)Nc3ccccc3)ccc2O[C@H]1CN(C)C(=O)Nc1cccc2ccccc12` gave IL-1B inflam inh -1.0, Giardia kill 12.3, TDP1 inh 0.8%, TDP1 cell noCPT 18.4µM*, DT40 TDP1 CPT 13µM* and ELG1 repair inh 14.6µM*.
`O=[N+]([O-])c1ccc(NC(c2ccccc2)c2ccc3cccnc3c2O)cc1` (stereo not given) gave IL-1B inflam inh 73.0, Giardia kill 11.3, TDP1 cell noCPT 4.61µM* and DT40 TDP1 CPT 3.26µM*.
For O=C(NCc1nnc2c(C(F)(F)F)cc(Cl)cn12)c1ccco1 the results were IL-1B inflam inh 13.8, Giardia kill inconclusive, TDP1 inh -5.7%, TDP1 cell noCPT 15.3%, DT40 TDP1 CPT 1.5% and ELG1 repair inh inconclusive.
For CCn1c(=O)c(C(=O)NCCCc2ccccc2)c(O)c2ccccc21 the results were IL-1B inflam inh 13.6, Giardia kill -17.7, TDP1 inh 56.2µM*, TDP1 cell noCPT inconclusive, DT40 TDP1 CPT -22.5% and ELG1 repair inh 4.5%.
Cc1cc(NC(=O)CC(C)C)c(=O)n(Cc2ccccc2F)c1 was read as IL-1B inflam inh -0.9, Giardia kill 8.1, TDP1 cell noCPT inconclusive, DT40 TDP1 CPT inconclusive and ELG1 repair inh -4.3%.
CC(Oc1ccc2c(c1)oc(=O)c1ccccc12)C(=O)NCCN1CCOCC1 (stereo not given) was read as IL-1B inflam inh -12.9, Giardia kill 21.5, TDP1 inh -1.8%, TDP1 cell noCPT 8.4%, DT40 TDP1 CPT -23.0% and ELG1 repair inh 18.4%.
